Measurements reported in PubChem BioAssay AID602261 (Sanford-Burnham Center for Chemical Genomics, 2012).
Screen size: about 360,000 compounds; about 2,400 (0.67%) were called active.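 Rule for the calls: active = compounds whose normalised, plate-corrected inhibition of enzyme fluorescence in the single-dose primary screen is 50% or more; inactive = the rest.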 The sample as a whole holds a higher share of actives than the screen did.

What follows are compounds tested against Fatty acid synthase (Homo sapiens) (UniProt P49327) (assay: FAS thioesterase domain inhibitors, primary screen, biochemical, fluorescence intensity, uHTS (AID 602261;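 note: 0% = DMSO with enzyme and 100% = substrate without enzyme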)). Details: recombinant FAS-TE, OMFH fluorogenic substrate, fluorescence endpoint; at 15 µM; hits give high values.
Chain of Fatty acid synthase (Homo sapiens) (P49327 whole entry, looked up, the tested form may be a part): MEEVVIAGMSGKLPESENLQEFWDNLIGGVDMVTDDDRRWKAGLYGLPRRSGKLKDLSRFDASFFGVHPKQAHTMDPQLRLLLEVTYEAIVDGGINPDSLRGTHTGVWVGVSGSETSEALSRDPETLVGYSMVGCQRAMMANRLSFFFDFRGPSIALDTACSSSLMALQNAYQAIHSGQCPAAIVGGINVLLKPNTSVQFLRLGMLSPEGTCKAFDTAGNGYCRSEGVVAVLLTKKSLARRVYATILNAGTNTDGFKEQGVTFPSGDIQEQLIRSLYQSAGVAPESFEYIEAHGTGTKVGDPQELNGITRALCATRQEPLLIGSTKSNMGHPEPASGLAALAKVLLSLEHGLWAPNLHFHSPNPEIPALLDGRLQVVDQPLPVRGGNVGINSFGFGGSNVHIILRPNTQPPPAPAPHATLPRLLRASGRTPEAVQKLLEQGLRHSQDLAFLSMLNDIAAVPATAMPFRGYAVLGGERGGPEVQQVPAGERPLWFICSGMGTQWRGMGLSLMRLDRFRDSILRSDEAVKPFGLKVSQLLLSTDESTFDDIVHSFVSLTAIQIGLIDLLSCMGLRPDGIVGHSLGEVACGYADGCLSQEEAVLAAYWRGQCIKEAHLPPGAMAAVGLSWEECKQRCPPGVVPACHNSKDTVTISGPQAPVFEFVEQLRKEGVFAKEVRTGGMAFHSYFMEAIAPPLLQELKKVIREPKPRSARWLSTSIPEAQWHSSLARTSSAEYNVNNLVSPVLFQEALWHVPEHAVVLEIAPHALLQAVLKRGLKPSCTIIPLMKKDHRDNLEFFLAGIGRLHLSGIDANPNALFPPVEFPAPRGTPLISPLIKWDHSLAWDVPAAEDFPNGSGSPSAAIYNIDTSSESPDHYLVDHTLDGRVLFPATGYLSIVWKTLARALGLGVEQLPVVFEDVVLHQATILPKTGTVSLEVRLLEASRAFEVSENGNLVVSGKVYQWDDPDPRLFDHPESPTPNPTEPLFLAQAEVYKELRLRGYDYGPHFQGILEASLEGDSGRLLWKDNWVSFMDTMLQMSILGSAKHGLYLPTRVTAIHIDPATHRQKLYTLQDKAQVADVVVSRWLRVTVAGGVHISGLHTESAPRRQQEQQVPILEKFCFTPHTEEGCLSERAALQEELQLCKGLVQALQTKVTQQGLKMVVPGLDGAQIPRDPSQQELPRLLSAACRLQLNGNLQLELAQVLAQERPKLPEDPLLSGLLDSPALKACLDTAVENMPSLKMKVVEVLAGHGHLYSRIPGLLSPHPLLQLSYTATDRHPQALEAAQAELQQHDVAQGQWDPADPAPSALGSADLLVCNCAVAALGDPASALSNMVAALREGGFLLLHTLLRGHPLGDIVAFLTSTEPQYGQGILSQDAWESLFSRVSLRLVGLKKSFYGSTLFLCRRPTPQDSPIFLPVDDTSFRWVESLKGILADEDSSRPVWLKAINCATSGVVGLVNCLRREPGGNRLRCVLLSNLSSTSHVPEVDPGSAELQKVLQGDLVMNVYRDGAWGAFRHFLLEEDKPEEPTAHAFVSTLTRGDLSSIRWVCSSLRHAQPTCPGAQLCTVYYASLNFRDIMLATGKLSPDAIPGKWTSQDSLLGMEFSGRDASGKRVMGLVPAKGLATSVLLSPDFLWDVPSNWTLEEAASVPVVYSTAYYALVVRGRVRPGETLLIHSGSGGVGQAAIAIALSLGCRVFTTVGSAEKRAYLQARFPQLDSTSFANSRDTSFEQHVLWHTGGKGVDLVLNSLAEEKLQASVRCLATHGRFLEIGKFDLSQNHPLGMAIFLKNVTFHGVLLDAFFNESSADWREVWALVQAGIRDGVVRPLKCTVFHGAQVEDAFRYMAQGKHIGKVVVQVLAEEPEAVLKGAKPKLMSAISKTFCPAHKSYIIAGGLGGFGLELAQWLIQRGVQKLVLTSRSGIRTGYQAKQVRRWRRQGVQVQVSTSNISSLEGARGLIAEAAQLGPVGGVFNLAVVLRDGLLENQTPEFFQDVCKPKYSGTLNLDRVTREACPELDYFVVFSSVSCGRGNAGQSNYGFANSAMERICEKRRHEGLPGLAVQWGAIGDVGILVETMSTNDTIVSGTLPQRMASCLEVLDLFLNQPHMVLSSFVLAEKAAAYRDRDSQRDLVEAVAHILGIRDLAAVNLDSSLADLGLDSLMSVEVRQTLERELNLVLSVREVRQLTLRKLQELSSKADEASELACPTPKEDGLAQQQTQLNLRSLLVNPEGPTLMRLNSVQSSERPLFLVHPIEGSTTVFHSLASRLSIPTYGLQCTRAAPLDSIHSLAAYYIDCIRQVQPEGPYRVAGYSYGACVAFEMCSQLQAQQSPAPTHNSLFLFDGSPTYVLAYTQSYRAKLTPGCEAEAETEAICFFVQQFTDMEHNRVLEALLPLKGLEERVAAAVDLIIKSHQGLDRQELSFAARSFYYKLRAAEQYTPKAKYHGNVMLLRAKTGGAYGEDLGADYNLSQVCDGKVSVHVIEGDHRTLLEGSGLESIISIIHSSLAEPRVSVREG

inhibition, inactive:
CC(C)=CCc1ccc(O)c(=O)cc1C(C)C -0.3%
O=C1OCCN1C(=O)[C@H]1[C@H](c2ccc(F)cc2)C(c2ccccc2)=NN1c1ccc(Br)cc1 46.2%
C/C(=N\Nc1ccc([N+](=O)[O-])cc1)c1ccc(-n2nncc2C(C)(C)C)cc1 -16%
CCCCCN(C(=O)CCC(=O)OCC(=O)NC1CCC(C)CC1)c1c(N)n(CCCC)c(=O)[nH]c1=O (centres undefined) -3.8%
Cc1ccc(Nc2cc(C)nc3c(C)ccc([N+](=O)[O-])c23)cc1 25%
O=S(=O)(Nc1ccc(-n2cnnn2)cc1)c1ccc(Cl)cc1 2.4%
COc1cccc(CNS(=O)(=O)c2cc3c(cc2C)n(C)c(=O)c(=O)n3C)c1 -4.2%
O=C(c1cnccn1)N1CCN(S(=O)(=O)c2cccc(Cl)c2)CC1 -6.3%
COc1ccc(CNC(=O)C2CC(c3ccc(C(F)(F)F)cc3)=NO2)cc1 (centres undefined) -1.7%
Cc1cccc(CSc2nc3c(c(=O)n2C)SCC3)c1 12.5%
CCN(CC)C(CNC(=O)CSc1nnnn1-c1cccc(F)c1)c1ccco1 (centres undefined) -1.2%
COc1cccc(NC(=O)COC(=O)/C=C/c2ccco2)c1 3.5%
COc1ccc(CCCNC(=O)C2Cc3c(-c4cccc(C(N)=O)c4)ccnc3O2)cc1 (centres undefined) 1.7%
N#CCCN(C(=O)COC(=O)C1CCN(c2ccc(C(F)(F)F)cn2)CC1)c1ccc(F)cc1 18.7%
COc1ccc(NC(=O)CNc2cc(S(=O)(=O)N3CCOCC3)ccc2N2CCOCC2)c(OC)c1 -2.5%
Cc1ccccc1-n1c(SCC(=O)Nc2cccc3ccccc23)nc(O)cc1=O -5.5%
COc1cc(NC(=O)C2=C(C)OCCS2)c(Cl)cc1C(=O)NCCN1CCN(C)CC1 -10.2%
O=C(NC(C(=O)NCCN1CCOCC1)C12CC3CC(CC(C3)C1)C2)C1CCCCC1 (centres undefined) -6.3%
O=C(Nc1ccccc1Cl)c1ccccc1S(=O)(=O)c1ccccc1[N+](=O)[O-] 6.3%
Cc1ccc(S(=O)(=O)Nc2ccc(F)c(S(=O)(=O)N3CCOCC3)c2)cc1 -1%
COc1ccc(-c2nnc(SC(C)C(=O)NC3CC3)o2)cc1 (centres undefined) -5.6%
COc1ccc(C(=O)NC(=S)N2CCCCC2c2cccnc2)cc1OC (centres undefined) -3.7%
COCCCN1C(=O)C(CC(=O)NCc2cccs2)CC(C(=O)N2CCOCC2)=C1C (centres undefined) -5.4%
CSCCC(NC(=O)c1cc([N+](=O)[O-])cc([N+](=O)[O-])c1)c1nc2ccccc2[nH]1 (centres undefined) 32.8%
CC(C)(C)OC(=O)NCCCCCNC(=O)c1nc[nH]c1C(=O)NCc1ccccc1 8.2%
COC(=O)[C@]1(CC(C)C)N[C@H](c2ccc(SC3CCCCC3)cc2)[C@@H]2C(=O)N(C)C(=O)[C@@H]21 22.5%
CCOc1ccc(C(=O)NC2CCN(CC(=O)NCc3cccs3)CC2)cc1 -3.1%
CC(C)(C)N1C(=O)[C@H]2[C@@H](c3ccc(Br)cc3)N3C(=O)N(c4cccc(Cl)c4)C(=O)[C@@]3(C)[C@H]2C1=O 31.7%
COc1ccc(S(=O)(=O)N2CCOCC2)cc1NC(=O)COc1ccccc1 2.1%
COc1ccc(C2CC(c3cccc(OC)c3)=NN2c2ccc(S(N)(=O)=O)cc2)cc1 (centres undefined) 18.6%
Cc1noc(C)c1C(=O)NC(C)c1ccc2c(c1)OCO2 (centres undefined) -5.5%
CCC1OC(c2ccc([N+](=O)[O-])cc2)=Nc2ccccc21 (centres undefined) 14.7%
COc1cc(/C=C(/NC(=O)c2ccc(Cl)cc2Cl)C(=O)O)cc(OC)c1OC 0.9%
CCOC(=O)N1CCN(Cc2nc3c(c(=O)n(C)c(=O)n3C)n2Cc2ccccc2)CC1 4%
CC(=O)c1c(C)[nH]c(C(=O)N2CCN(S(=O)(=O)c3ccc(F)c(F)c3)CC2)c1C -3.9%
O=S1(=O)CC(N2CCC(Cc3ccccc3)CC2)CN1Cc1ccccc1 (centres undefined) 6.6%
COc1ccccc1CNC(=O)CCCn1c(=O)c2ccccc2n(CC(=O)NC2CCCC2)c1=O -7.6%
Oc1ccccc1C1=NN(c2ccccc2)C(c2ccccc2)C1 (centres undefined) 25.2%
N#CCC(=O)N/N=C/c1ccc(SCC(=O)Nc2ccccc2)o1 -2.5%
CCOC(=O)/C(=N\Nc1cc(Cl)ccc1Cl)N1CCN(C)CC1 3.8%
Cc1ccc(S(=O)(=O)N(CC(O)CN2CCCCC2)c2cccc([N+](=O)[O-])c2)cc1 (centres undefined) 2.6%
CC(NS(=O)(=O)c1ccc(Cl)cc1)C(=O)Nc1ccc2c(c1)OCCO2 (centres undefined) -2.1%
CSc1n[nH]c(=S)n1N -4.3%
O=C1[C@H]2[C@@H](c3ccc(C(F)(F)F)cc3)N[C@]3(CCCN(Cc4ccc(Cl)cc4)C3=O)[C@H]2C(=O)N1Cc1ccccc1 41.2%

inhibition, active:
CCOC1=C2CN(S(=O)(=O)c3ccc(C)cc3)[C@H](c3cccs3)C[C@H]2[C@H]2C(=O)N(c3ccccc3)C(=O)[C@H]2C1 58%
CCCCOC(=O)CNc1nnc(SCC(=O)OCC)[nH]c1=O 50.2%
CC(=O)c1ccc(S(=O)(=O)N2CCN(c3nc4c(C)c(C)ccc4cc3C#N)CC2)cc1 61.5%
Cc1cccc(N=C2NC(=O)/C(=C/c3cn(C)c4ccccc34)S2)c1 52.4%
Cc1ccc(S(=O)(=O)c2nnn3c2nc(N2CCN(c4ccccn4)CC2)c2ccccc23)cc1 65.9%
O=C(c1ccc2c(c1)N(Cc1ccc(F)cc1)C(=O)c1ccccc1S2(=O)=O)N1CCN(c2ccccn2)CC1 56.9%
Cc1ccc(NC(=O)c2nc[nH]c2C(=O)N[C@@H](CCCCNC(=O)OC(C)(C)C)C(=O)OC(C)(C)C)cc1 75.3%
COc1ccc([N+](=O)[O-])cc1NC(=O)c1ccc(N(Cc2ccccc2C)S(C)(=O)=O)cc1 62.6%
COc1cc(S(=O)(=O)N2CCOCC2)ccc1NC(=O)COc1ccc(N(C)S(=O)(=O)c2ccc(C)cc2)cc1 76.5%
Cc1ccc(C(=O)N/C(=C\c2cn(S(=O)(=O)N(C)C)c3ccccc23)C(=O)N2CCCC2)cc1 86.5%
